Measured values: PubChem BioAssay AID1159580 (chemical genetic matrix, 2015)
Screen size: about 5,500 compounds; about 2,000 (36%) were called active. Not shown: some 18% with an inconclusive outcome. This is one part of the list. A number with no mark means an inactive call. Rule as the data show it: active = normalized growth mostly below about 0.91 (no sharp cut-off); inconclusive = no clear call, values can overlap the other calls; inactive = mostly above about 0.92.

Assay: chemical genetic growth profiling, strain panel (AID 1159580);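 also: tested at 20 µM; growth read once vehicle control cultures reached saturation at 30 °C; 1 = growth at the plate median or of vehicle wells; lower values mean less growth of the strain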
Conditions: growth OD

Cc1cccc(CN2CCN(C(c3ccccc3)c3ccc(Cl)cc3)CC2)c1 (stereo not drawn)
normalized growth (S. cerevisiae deletion strains, locus YJR075W, strain HOC1, active compounds read low): 0.794 (active) | normalized growth (S. cerevisiae deletion strains, locus YKL009W, strain mrt4, active compounds read low): 0.971 | normalized growth (S. cerevisiae deletion strains, locus YKL068W, active compounds read low): 0.992 | normalized growth (S. cerevisiae deletion strains, locus YKL085W, strain MDH1 (second series), active compounds read low): 0.978 | normalized growth (S. cerevisiae deletion strains, locus YKL085W, strain MDH1, active compounds read low): 0.978 | normalized growth (S. cerevisiae deletion strains, locus YKL160W, strain elf1, active compounds read low): 0.75 (active) | normalized growth (S. cerevisiae deletion strains, locus YKR001C, strain vps1, active compounds read low): 0.47 (active) | normalized growth (S. cerevisiae deletion strains, locus YKR026C, strain gcn3, active compounds read low): 0.969 | normalized growth (S. cerevisiae deletion strains, locus YKR091W, strain srl3, active compounds read low): 0.964 | normalized growth (S. cerevisiae deletion strains, locus YLL001W, strain dnm1, active compounds read low): 0.81 (active) | normalized growth (S. cerevisiae deletion strains, locus YLL026W, active compounds read low): 0.8 (active) | normalized growth (S. cerevisiae deletion strains, locus YLL041C, strain sdh2, active compounds read low): 0.926 (active) | normalized growth (S. cerevisiae deletion strains, locus YLR027C, strain aat2, active compounds read low): 0.744 (active) | normalized growth (S. cerevisiae deletion strains, locus YLR039C, strain RIC1, active compounds read low): 1.31 | normalized growth (S. cerevisiae deletion strains, locus YLR058C, strain SHM2, active compounds read low): 0.766 (active) | normalized growth (S. cerevisiae deletion strains, locus YLR102C, strain apc9, active compounds read low): 0.99 | normalized growth (S. cerevisiae deletion strains, locus YLR113W, strain HOG1, active compounds read low): 0.912 | normalized growth (S. cerevisiae deletion strains, locus YLR221C, strain rsa3, active compounds read low): 0.601 (active) | normalized growth (S. cerevisiae deletion strains, locus YLR258W, strain gsy2, active compounds read low): 0.721 (active) | normalized growth (S. cerevisiae deletion strains, locus YLR262C, strain YPT6 (second series), active compounds read low): 0.905 | normalized growth (S. cerevisiae deletion strains, locus YLR262C, strain YPT6, active compounds read low): 1.06 | normalized growth (S. cerevisiae deletion strains, locus YLR268W, strain sec22, active compounds read low): 0.895 | normalized growth (S. cerevisiae deletion strains, locus YLR320W, strain mms22, active compounds read low): 0.713 (active) | normalized growth (S. cerevisiae deletion strains, locus YLR330W, strain CHS5, active compounds read low): 0.743 (active) | normalized growth (S. cerevisiae deletion strains, locus YLR342W, strain FKS1 (second series), active compounds read low): 0.791 | normalized growth (S. cerevisiae deletion strains, locus YLR342W, strain FKS1, active compounds read low): 0.929 | normalized growth (S. cerevisiae deletion strains, locus YLR357W, strain rsc2, active compounds read low): 0.908 | normalized growth (S. cerevisiae deletion strains, locus YLR370C, strain arc18, active compounds read low): 0.853 (active) | normalized growth (S. cerevisiae deletion strains, locus YLR371W, strain rom2, active compounds read low): 0.964 | normalized growth (S. cerevisiae deletion strains, locus YLR384C, strain iki3, active compounds read low): 0.992 | normalized growth (S. cerevisiae deletion strains, locus YLR418C, strain cdc73, active compounds read low): 0.365 (active) | normalized growth (S. cerevisiae deletion strains, locus YML016C, strain PPZ1, active compounds read low): 0.887 (active) | normalized growth (S. cerevisiae deletion strains, locus YML032C, strain rad52, active compounds read low): 0.831 (active) | normalized growth (S. cerevisiae deletion strains, locus YML120C, strain ndi1, active compounds read low): 0.616 (active) | normalized growth (S. cerevisiae deletion strains, locus YML124C, strain tub3, active compounds read low): 0.977 | normalized growth (S. cerevisiae deletion strains, locus YMR058W, strain fet3, active compounds read low): 0.873 (active) | normalized growth (S. cerevisiae deletion strains, locus YMR078C, strain ctf18, active compounds read low): 0.986 | normalized growth (S. cerevisiae deletion strains, locus YMR125W, strain sto1, active compounds read low): 0.854 (active) | normalized growth (S. cerevisiae deletion strains, locus YMR129W, active compounds read low): 0.876 (active) | normalized growth (S. cerevisiae deletion strains, locus YMR205C, strain PFK2, active compounds read low): 0.802 (active) | normalized growth (S. cerevisiae deletion strains, locus YMR223W, strain ubp8, active compounds read low): 0.809 (active) | normalized growth (S. cerevisiae deletion strains, locus YMR231W, strain pep5, active compounds read low): 0.526 (active) | normalized growth (S. cerevisiae deletion strains, locus YMR263W, strain SAP30, active compounds read low): 0.754 (active) | normalized growth (S. cerevisiae deletion strains, locus YMR307W, strain GAS1, active compounds read low): 0.611 | normalized growth (S. cerevisiae deletion strains, locus YNL067W, strain RPL9B, active compounds read low): 0.789 (active) | normalized growth (S. cerevisiae deletion strains, locus YNL071W, strain lat1, active compounds read low): 0.801 (active) | normalized growth (S. cerevisiae deletion strains, locus YNL183C, strain NPR1, active compounds read low): 0.947 | normalized growth (S. cerevisiae deletion strains, locus YNL209W, strain ssb2, active compounds read low): 0.54 (active) | normalized growth (S. cerevisiae deletion strains, locus YNL233W, strain BNI4, active compounds read low): 0.692 (active) | normalized growth (S. cerevisiae deletion strains, locus YNL248C, strain rpa49, active compounds read low): 0.806 (active) | normalized growth (S. cerevisiae deletion strains, locus YNL250W, strain rad50, active compounds read low): 0.983 | normalized growth (S. cerevisiae deletion strains, locus YNL271C, strain bni1, active compounds read low): 0.988 | normalized growth (S. cerevisiae deletion strains, locus YNL298W, strain CLA4, active compounds read low): 0.988 | normalized growth (S. cerevisiae deletion strains, locus YNL307C, strain MCK1, active compounds read low): 0.96 | normalized growth (S. cerevisiae deletion strains, locus YNL322C, strain KRE1 (second series), active compounds read low): 0.685 (active) | normalized growth (S. cerevisiae deletion strains, locus YNL322C, strain KRE1, active compounds read low): 0.972 | normalized growth (S. cerevisiae deletion strains, locus YNR049C, strain mso1, active compounds read low): 0.983 | normalized growth (S. cerevisiae deletion strains, locus YNR052C, strain pop2, active compounds read low): 0.724 (active) | normalized growth (S. cerevisiae deletion strains, locus YOL012C, strain htz1): 0.942 | normalized growth (S. cerevisiae deletion strains, locus YOL147C, strain pex11, active compounds read low): 0.913 (active) | normalized growth (S. cerevisiae deletion strains, locus YOR001W, strain rrp6, active compounds read low): 0.802 (active) | normalized growth (S. cerevisiae deletion strains, locus YOR061W, strain CKA2, active compounds read low): 0.916 | normalized growth (S. cerevisiae deletion strains, locus YOR069W, strain VPS5, active compounds read low): 0.955 | normalized growth (S. cerevisiae deletion strains, locus YOR070C, strain gyp1, active compounds read low): 0.735 (active) | normalized growth (S. cerevisiae deletion strains, locus YOR080W, strain dia2, active compounds read low): 0.937 | normalized growth (S. cerevisiae deletion strains, locus YOR083W, strain WHI5, active compounds read low): 0.689 (active) | normalized growth (S. cerevisiae deletion strains, locus YOR106W, strain vam3, active compounds read low): 0.549 (active) | normalized growth (S. cerevisiae deletion strains, locus YOR136W, strain idh2, active compounds read low): 0.937 | normalized growth (S. cerevisiae deletion strains, locus YOR144C, strain elg1, active compounds read low): 0.973 | normalized growth (S. cerevisiae deletion strains, locus YOR184W, strain ser1, active compounds read low): 0.833 (active) | normalized growth (S. cerevisiae deletion strains, locus YOR231W, strain MKK1, active compounds read low): 0.887 | normalized growth (S. cerevisiae deletion strains, locus YOR265W, strain rbl2, active compounds read low): 0.774 (active) | normalized growth (S. cerevisiae deletion strains, locus YOR270C, strain vph1, active compounds read low): 0.524 (active) | normalized growth (S. cerevisiae deletion strains, locus YOR290C, strain snf2, active compounds read low): 0.764 (active) | normalized growth (S. cerevisiae deletion strains, locus YOR316C, strain cot1, active compounds read low): 0.98 | normalized growth (S. cerevisiae deletion strains, locus YPL051W, strain arl3, active compounds read low): 0.496 (active) | normalized growth (S. cerevisiae deletion strains, locus YPL055C, strain LGE1, active compounds read low): 0.439 (active) | normalized growth (S. cerevisiae deletion strains, locus YPL078C, strain atp4, active compounds read low): 0.887 (active) | normalized growth (S. cerevisiae deletion strains, locus YPL106C, strain sse1, active compounds read low): 0.828 (active) | normalized growth (S. cerevisiae deletion strains, locus YPL240C, strain hsp82, active compounds read low): 0.808 (active) | normalized growth (S. cerevisiae deletion strains, locus YPL241C, strain CIN2, active compounds read low): 0.956 | normalized growth (S. cerevisiae deletion strains, locus YPL256C, strain CLN2, active compounds read low): 0.94 | normalized growth (S. cerevisiae deletion strains, locus YPR119W, strain clb2, active compounds read low): 0.996 | normalized growth (S. cerevisiae deletion strains, locus YPR141C, strain kar3, active compounds read low): 0.989 | normalized growth (S. cerevisiae deletion strains, locus YPR163C, strain tif3, active compounds read low): 0.721 (active) | normalized growth (S. cerevisiae deletion strains, locus YPR167C, strain met16, active compounds read low): 0.884 (active) | normalized growth (S. cerevisiae deletion strains, strain wtn01, active compounds read low): 0.761 (active) | normalized growth (S. cerevisiae strains, strain wild type, active compounds read low): 0.812 (active)
